Inhibition data for 62 compounds are collected here from PubChem BioAssay AID2069 (Sanford-Burnham Center for Chemical Genomics, 2009).

In all, about 1,200 compounds went through this assay and about 210 (18%) were called active. No stated cut-off is given here; in the data, active means inhibition above about 30%; inactive means the rest. The list is a sample of the results.

A short description of the assay: fluorescence readout artefact check – biochemical, HTRF, uHTS, artefact control for SUMOylation inhibitor project, confirmation (AID 2069). As to conditions: HTRF interference counterscreen, at 35 µM, stronger effect = higher value. A general note: TR-FRET usually uses a lanthanide donor and a delayed reading to cut background.
For orientation: inhibition means the relative decrease from the control value, in per cent. Consider `Cc1ccc(Cn2nnnc2CN2CCC(NC(=O)C(C)(C)C)CC2)cc1`, for which the inhibition was 5.15% (inactive).

Regarding `CC1N(C)c2cccc3cccc(c23)N1C`, the inhibition was -9.25% (inactive).

`Cc1c(O)ccc2c(CC(=O)N[C@@H](Cc3ccc(O)cc3)C(=O)O)cc(=O)oc12`: the inhibition is 39.9% (active).

For `COCCn1c(N)c(C(=O)NCC2CCCO2)c2nc3ccccc3nc21` (configuration not stated), the inhibition is 42.4% (active).

As to `Cn1c(CNc2ccc(O)cc2)nc2ccccc21`, the inhibition is -19.7% (inactive).

With `NC(=O)CC(NC(=O)Cc1cccc2ccccc12)c1ccc(NCCc2ccccc2F)c([N+](=O)[O-])c1` (configuration not stated), the inhibition was 0.5% (inactive).

Take `Cc1ccc(/C=N/NC(=O)c2cccc(S(=O)(=O)Nc3cccc(Cl)c3)c2)o1`: the inhibition is 9.55% (inactive).

Take `O=C(Cc1ccccc1)Nc1nnc(-c2ccco2)s1`: the inhibition is 13.9% (inactive).

`Cc1[nH]n(-c2ccccc2)c(=O)c1C(C[N+](=O)[O-])c1ccc(Br)cc1` (configuration not stated): the inhibition is -5.3% (inactive).

As to `COc1ccc(C(N)c2nccc3cc(OC)c(OC)cc23)cc1OC` (configuration not stated), the inhibition is -2.9% (inactive).

On to `O=[N+]([O-])c1ccc(O)c(C=Nc2cccc3ncccc23)c1`, for which the inhibition is 4.3% (inactive).

Take `O=C1C2C3C=CC(C4CC34)C2C(=O)N1CCc1ccccc1` (configuration not stated): the inhibition is 8.65% (inactive).

As for `COc1ccc(N=C2NC(=O)/C(=C\c3ccco3)S2)cc1`, the inhibition is 4.75% (inactive).

As for `CC(C)CC(=O)Nc1ccc2oc(-c3cccnc3)nc2c1`, the inhibition was 42.5% (active).

With `COc1ccc(OC)c2c1C(=O)c1ccccc1C2=O`, the inhibition is 42.9% (active).

As for `O=C1C=C(N(CCO)Cc2ccccc2)c2ccccc2C1=O`, the inhibition is 50.4% (active).

Consider `CCOc1cc(C2c3c(oc4ccccc4c3=O)C(=O)N2c2nccs2)ccc1O` (configuration not stated), for which the inhibition was -2.15% (inactive).

For `CCOc1cc(CNc2cccc3ccccc23)cc(Br)c1OCC(=O)NC(C)(C)C`, the inhibition is 12.7% (inactive).

As to `CCOC(=O)N1CCN(C2=C(NS(=O)(=O)c3ccc(NC(C)=O)cc3)C(=O)c3ccccc3C2=O)CC1`, the inhibition was -27.3% (inactive).

For the compound `COc1cc(/C=N/NC(=O)c2ccccc2O)ccc1OCC(=O)Nc1ccccc1`, the inhibition is 15.4% (inactive).

For the compound `O=[N+]([O-])c1ccc(O)c(/C=N/NC(=S)Nc2ccc(Cl)cc2Cl)c1`, the inhibition is -23.9% (inactive).

For the compound `O=C1/C(=N\S(=O)(=O)c2cccs2)C([n+]2cccc(Cc3ccccc3)c2)=C([O-])c2ccccc21`, the inhibition is 22% (inactive).

With `Cc1ccc(S(=O)(=O)C(C#N)c2nc3ccccc3nc2N2CC(C)OC(C)C2)cc1C` (configuration not stated), the inhibition is 4.8% (inactive).

On to `CCCS(=O)(=O)c1c(S(=O)(=O)CCC)c2c(N)cccn2c1C(=O)c1ccc(Br)cc1`, for which the inhibition is 6.7% (inactive).

With `O=C(Nc1ccc2nc3ccccc3nc2c1)c1ccc(Br)cc1`, the inhibition is 20.6% (inactive).

For `Nc1c(C(=O)Nc2ccc(Br)cc2)sc2nc(-c3ccco3)ccc12`, the inhibition was 28.9% (inactive).

With `Cc1ccc(NC(=O)Nc2cccn(Cc3c(F)cccc3Cl)c2=O)cc1`, the inhibition was 3.65% (inactive).

Take `O=C(NN1C(=O)CSC1=S)C(=O)NN1C(=O)CSC1=S`: the inhibition was 32.4% (active).

`Nc1ccc(N2CCN(CCCCN3C(=O)C4CCCN4C3=O)CC2)cc1` (configuration not stated): the inhibition was -7% (inactive).

Take `COCCn1c(-c2ccco2)nc2nc3ccccc3nc21`: the inhibition was 12.7% (inactive).

As to `O=C(O)c1cccc(N2C(=O)/C(=C/c3ccc(SCc4ccc(Cl)cc4)o3)SC2=S)c1`, the inhibition is 14.9% (inactive).

On to `Cc1ccc(-n2c(SCC(=O)N/N=C/c3ccccc3C(=O)O)nnc2-c2ccc(Cl)cc2)cc1`, for which the inhibition was 5.25% (inactive).

`Cc1ccc(NC(=O)CN2C(=O)S/C(=C/c3ccc(-c4cc(C(=O)O)ccc4C)o3)C2=O)cc1C`: the inhibition is 37.2% (active).

On to `Cc1oc2c(c(C)cc3oc(=O)c(CC(=O)N[C@H](C(=O)O)C(C)C)c(C)c32)c1C`, for which the inhibition is 56.9% (active).

Consider `COc1ccc2cc3c(N)nn(C(=O)Cc4ccc(Cl)cc4)c3nc2c1`, for which the inhibition is 23.9% (inactive).

As to `COc1cccc2c1C(=O)c1ccc3ccccc3c1C2=O`, the inhibition is 5.5% (inactive).

With `O=C(Nc1ccc(Br)cc1)c1ccc(N2C(=O)C3CC=C(Cl)CC3C2=O)cc1` (configuration not stated), the inhibition is -0.95% (inactive).

On to `O=C(Nc1ccccc1F)Nc1cc(S(=O)(=O)N2CCOCC2)ccc1N1CCCC1`, for which the inhibition was 6.3% (inactive).

Consider `Cc1ncc(CO)c(/C=N/NC(=O)c2cc(O)c(O)c(O)c2)c1O`, for which the inhibition was 0.4% (inactive).

`Cc1ccccc1NC(=O)Cn1c(O)c(N=NC(=O)c2ccccc2O)c2ccccc21`: the inhibition was 11.2% (inactive).

Take `COc1ccccc1Oc1c(C)oc2cc(OC(=O)c3ccco3)ccc2c1=O`: the inhibition is 36.7% (active).

For `CCOC(=O)C1CC(=O)c2cc(OC)c(OC)cc2C1` (configuration not stated), the inhibition is -1.1% (inactive).

`Oc1ccccc1N=Cc1c(O)ccc2ccccc12`: the inhibition was -5.9% (inactive).

Consider `O=C1C=C(Nc2ccccc2C(=O)O)c2ccccc2C1=O`, for which the inhibition was -7.25% (inactive).

For `O=C1CC(c2ccco2)CC(O)=C1C=Nc1cc(Cl)ccc1O` (configuration not stated), the inhibition was -2.5% (inactive).

Consider `Cc1[nH][nH]c(=O)c1C(c1c(C)[nH][nH]c1=O)c1cn(Cc2ccc(F)cc2)c2ccccc12`, for which the inhibition is -43.9% (inactive).

`CC(=O)c1ccc(NC(=S)Nc2cccc3ccccc23)cc1`: the inhibition was 14.1% (inactive).

With `O=C1NC(=O)c2cc(NC(=O)C3CCCCC3)ccc21`, the inhibition was 25.4% (inactive).

For the compound `Cc1c(N2C(=O)c3ccc4c5c(ccc(c35)C2=O)CC4)c(=O)n(-c2ccccc2)n1C`, the inhibition was 39.8% (active).

For `CCc1cc(=O)oc2c3c(cc(OCC(=O)NCCCCCC(=O)O)c12)OC(C)(C)CC3`, the inhibition is 29.8% (inactive).

`CC(C)CC(=O)Nc1ccc(C(=O)Cn2nc(C(=O)O)c3ccccc3c2=O)cc1`: the inhibition is -7.35% (inactive).

Take `Cn1cccc1/C=N/NC(=O)c1sc2cc(Cl)ccc2c1Cl`: the inhibition was 15% (inactive).

Regarding `Cc1nc2ccc(NC(=O)NCc3ccco3)cc2s1`, the inhibition was 31.5% (active).

As for `O=C(NC1(O)C(=O)c2ccccc2C1=O)c1ccc(C(F)(F)F)cc1`, the inhibition is 56.5% (active).

Regarding `Cc1ccc(S(=O)(=O)c2cc3c(=O)n4ccccc4nc3n(Cc3ccco3)c2=N)cc1`, the inhibition was -2.55% (inactive).

In the case of `O=C1C2C3C=CC(C3)C2C(=O)N1CNc1ccc(O)cc1` (configuration not stated), the inhibition is -8.05% (inactive).

As for `CN(C)c1ccc(NC(=O)c2sc(SCC(=O)Nc3ccc(Br)cc3)nc2N)cc1`, the inhibition was 8.25% (inactive).

On to `COc1ccc(Cc2n[nH]c(=S)n2NC(=O)Nc2ccc(C)cc2)cc1`, for which the inhibition was 20.8% (inactive).

As for `O=C(CN1C(=O)CSC1=O)Nc1ccc(C(=O)O)cc1`, the inhibition is 1.7% (inactive).

Consider `CN(C)CCNS(=O)(=O)c1ccc2c3c(cccc13)C(=O)N2`, for which the inhibition was 60.6% (active).

Consider `Cc1nn(CC(=O)Nc2ccc(C(=O)N(C)C)cc2)c(=O)c2ccccc12`, for which the inhibition is -0.95% (inactive).

For `CCc1ccc(NC(=S)Nc2cccc3cnccc23)cc1`, the inhibition is 3.45% (inactive).
